Inhibition data for 8 molecules are collected here from ChEMBL document CHEMBL1961873, “Compounds: GSK PKIS; Assays: Nanosyn kinase panel” (2012).

Molecules are shown by their SMILES.

In assay [1] the target is MAP/microtubule affinity-regulating kinase 3 (Homo sapiens) (UniProt P27448). As to conditions: at 1 µM.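 Also: reported values are averaged percent inhibition of MARK3.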
The target in assay [2] is T1, MAP/microtubule affinity-regulating kinase 4 (Homo sapiens) (UniProt Q96L34).
T1 sequence (whole entry): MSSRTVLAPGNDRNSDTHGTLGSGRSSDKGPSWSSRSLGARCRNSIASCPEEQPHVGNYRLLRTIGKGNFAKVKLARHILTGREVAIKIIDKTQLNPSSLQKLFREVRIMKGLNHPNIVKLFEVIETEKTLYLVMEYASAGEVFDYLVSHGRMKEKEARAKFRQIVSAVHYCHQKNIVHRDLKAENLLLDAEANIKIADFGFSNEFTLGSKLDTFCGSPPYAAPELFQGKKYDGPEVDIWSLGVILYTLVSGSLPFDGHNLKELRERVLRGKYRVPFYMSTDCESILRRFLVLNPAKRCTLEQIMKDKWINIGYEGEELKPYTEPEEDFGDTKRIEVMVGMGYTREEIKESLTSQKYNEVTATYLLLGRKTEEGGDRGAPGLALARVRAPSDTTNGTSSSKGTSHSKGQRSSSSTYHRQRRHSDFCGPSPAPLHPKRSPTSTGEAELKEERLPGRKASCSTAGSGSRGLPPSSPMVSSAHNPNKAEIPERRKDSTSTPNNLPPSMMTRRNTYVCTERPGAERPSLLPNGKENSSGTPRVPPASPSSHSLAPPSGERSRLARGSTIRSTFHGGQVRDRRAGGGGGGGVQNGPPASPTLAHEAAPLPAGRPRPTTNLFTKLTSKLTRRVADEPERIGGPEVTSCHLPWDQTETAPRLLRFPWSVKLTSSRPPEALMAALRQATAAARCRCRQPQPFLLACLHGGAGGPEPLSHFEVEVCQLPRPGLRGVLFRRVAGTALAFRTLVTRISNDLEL
The conditions noted are these: at 0.1 µM.

In assay [3] the target is T1, MAP/microtubule affinity-regulating kinase 4 (Homo sapiens). The conditions noted are these: at 1 µM.
Assay [4] addresses Maternal embryonic leucine zipper kinase (Homo sapiens) (UniProt Q14680). The conditions noted are these: at 0.1 µM.
For assay [5] the target is unchanged. As to conditions: at 1 µM.
Assay [6] concerns the target MAP kinase-interacting serine/threonine-protein kinase 1 (Homo sapiens) (UniProt Q9BUB5). As to conditions: at 0.1 µM.
Assay [7] has the same target. The conditions noted are these: at 1 µM.
In assay [8] the target is MAP kinase-interacting serine/threonine-protein kinase 2 (Homo sapiens) (UniProt Q9HBH9). As to conditions: at 0.1 µM.
MAP kinase-interacting serine/threonine-protein kinase 2 (Homo sapiens), sequence (Q9HBH9 whole entry, looked up): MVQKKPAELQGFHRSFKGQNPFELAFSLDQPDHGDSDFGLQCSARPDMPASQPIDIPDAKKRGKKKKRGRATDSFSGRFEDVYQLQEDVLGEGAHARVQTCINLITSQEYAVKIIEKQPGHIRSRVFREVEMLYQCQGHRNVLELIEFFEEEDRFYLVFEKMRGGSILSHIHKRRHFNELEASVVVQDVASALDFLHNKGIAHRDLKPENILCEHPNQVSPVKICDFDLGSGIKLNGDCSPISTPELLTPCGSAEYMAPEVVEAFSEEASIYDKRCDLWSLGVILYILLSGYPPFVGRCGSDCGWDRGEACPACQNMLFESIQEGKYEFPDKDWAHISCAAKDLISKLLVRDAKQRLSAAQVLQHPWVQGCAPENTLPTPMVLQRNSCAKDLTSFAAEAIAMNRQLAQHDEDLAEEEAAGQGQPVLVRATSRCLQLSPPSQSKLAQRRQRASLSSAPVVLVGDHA
The target is the same in assay [9]. As to conditions: at 1 µM.
The target of assay [10] is Serine/threonine-protein kinase MARK2 (Homo sapiens) (UniProt Q7KZI7). As to conditions: at 0.1 µM.
Assay [11] has the same target. As to conditions: at 1 µM.
The target of assay [12] is PAS domain-containing serine/threonine-protein kinase (Homo sapiens) (UniProt Q96RG2). The conditions noted are these: at 0.1 µM.
PAS domain-containing serine/threonine-protein kinase (Homo sapiens), sequence (Q96RG2 whole entry, the tested form may be a part): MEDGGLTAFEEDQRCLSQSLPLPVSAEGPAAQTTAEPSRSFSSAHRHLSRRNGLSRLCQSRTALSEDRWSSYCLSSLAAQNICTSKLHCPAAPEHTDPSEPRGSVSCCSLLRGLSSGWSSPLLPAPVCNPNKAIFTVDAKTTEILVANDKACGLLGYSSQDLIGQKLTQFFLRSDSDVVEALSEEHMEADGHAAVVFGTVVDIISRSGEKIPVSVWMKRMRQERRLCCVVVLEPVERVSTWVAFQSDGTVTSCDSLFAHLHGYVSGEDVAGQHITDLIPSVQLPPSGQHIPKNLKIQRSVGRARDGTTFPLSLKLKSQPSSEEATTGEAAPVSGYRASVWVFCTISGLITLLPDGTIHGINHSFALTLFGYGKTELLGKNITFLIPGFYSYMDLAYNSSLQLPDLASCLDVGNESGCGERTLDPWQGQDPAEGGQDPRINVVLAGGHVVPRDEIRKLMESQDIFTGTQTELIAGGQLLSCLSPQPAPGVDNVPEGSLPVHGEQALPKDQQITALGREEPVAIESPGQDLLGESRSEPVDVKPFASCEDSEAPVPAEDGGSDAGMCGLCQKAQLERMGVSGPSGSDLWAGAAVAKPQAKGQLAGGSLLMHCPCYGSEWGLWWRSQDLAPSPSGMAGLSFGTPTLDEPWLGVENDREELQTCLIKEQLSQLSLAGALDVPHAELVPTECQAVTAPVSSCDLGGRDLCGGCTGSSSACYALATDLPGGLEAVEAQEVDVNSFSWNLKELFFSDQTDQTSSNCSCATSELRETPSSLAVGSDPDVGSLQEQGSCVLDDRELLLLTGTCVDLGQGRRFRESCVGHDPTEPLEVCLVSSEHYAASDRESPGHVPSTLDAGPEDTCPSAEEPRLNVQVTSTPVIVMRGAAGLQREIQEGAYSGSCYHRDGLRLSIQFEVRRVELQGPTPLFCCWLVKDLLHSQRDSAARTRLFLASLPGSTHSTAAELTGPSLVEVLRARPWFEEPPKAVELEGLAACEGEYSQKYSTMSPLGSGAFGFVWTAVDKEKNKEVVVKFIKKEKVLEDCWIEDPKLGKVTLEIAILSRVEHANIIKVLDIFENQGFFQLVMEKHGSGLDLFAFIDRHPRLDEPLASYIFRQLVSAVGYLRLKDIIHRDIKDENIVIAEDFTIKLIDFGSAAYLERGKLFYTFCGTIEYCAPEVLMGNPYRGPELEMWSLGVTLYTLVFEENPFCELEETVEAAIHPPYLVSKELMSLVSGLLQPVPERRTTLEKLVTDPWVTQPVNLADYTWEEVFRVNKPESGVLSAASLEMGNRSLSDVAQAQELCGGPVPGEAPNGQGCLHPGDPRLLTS
For assay [13] the target is unchanged. As to conditions: at 1 µM.
The target of assay [14] is Phosphorylase b kinase gamma catalytic chain, skeletal muscle/heart isoform (Homo sapiens) (UniProt Q16816). The conditions noted are these: at 0.1 µM.
Phosphorylase b kinase gamma catalytic chain, skeletal muscle/heart isoform (Homo sapiens), sequence (Q16816 whole entry, looked up, canonical isoform): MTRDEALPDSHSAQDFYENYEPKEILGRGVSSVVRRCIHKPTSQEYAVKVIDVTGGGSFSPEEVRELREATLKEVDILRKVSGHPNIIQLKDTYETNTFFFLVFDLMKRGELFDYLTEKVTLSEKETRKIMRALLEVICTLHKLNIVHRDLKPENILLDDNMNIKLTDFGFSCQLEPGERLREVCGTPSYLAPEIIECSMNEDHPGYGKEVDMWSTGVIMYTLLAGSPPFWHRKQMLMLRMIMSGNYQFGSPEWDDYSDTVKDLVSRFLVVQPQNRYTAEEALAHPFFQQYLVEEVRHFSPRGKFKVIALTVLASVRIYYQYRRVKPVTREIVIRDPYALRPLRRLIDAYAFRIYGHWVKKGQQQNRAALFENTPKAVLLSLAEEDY
For assay [15] the target is unchanged. As to conditions: at 1 µM.
Assay [16] addresses T2, Phosphorylase b kinase gamma catalytic chain, liver/testis isoform (Homo sapiens) (UniProt P15735).
T2 sequence (whole entry): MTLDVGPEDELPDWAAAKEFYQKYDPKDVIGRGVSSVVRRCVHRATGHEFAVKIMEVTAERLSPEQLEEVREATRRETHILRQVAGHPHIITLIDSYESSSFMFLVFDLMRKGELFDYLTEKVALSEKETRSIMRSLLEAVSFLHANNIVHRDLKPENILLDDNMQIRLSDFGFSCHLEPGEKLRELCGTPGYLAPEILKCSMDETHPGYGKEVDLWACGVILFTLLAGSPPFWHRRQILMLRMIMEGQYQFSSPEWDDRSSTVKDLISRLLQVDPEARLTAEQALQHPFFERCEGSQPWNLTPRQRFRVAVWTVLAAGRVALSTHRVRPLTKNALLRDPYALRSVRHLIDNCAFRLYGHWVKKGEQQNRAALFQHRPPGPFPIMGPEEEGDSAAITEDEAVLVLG
The conditions noted are these: at 0.1 µM.

The target in assay [17] is T2, Phosphorylase b kinase gamma catalytic chain, liver/testis isoform (Homo sapiens). As to conditions: at 1 µM.
For assay [18], the target named is Serine/threonine-protein kinase pim-1 (Homo sapiens) (UniProt P11309). As to conditions: at 0.1 µM.
Serine/threonine-protein kinase pim-1 (Homo sapiens), sequence (P11309 whole entry, looked up): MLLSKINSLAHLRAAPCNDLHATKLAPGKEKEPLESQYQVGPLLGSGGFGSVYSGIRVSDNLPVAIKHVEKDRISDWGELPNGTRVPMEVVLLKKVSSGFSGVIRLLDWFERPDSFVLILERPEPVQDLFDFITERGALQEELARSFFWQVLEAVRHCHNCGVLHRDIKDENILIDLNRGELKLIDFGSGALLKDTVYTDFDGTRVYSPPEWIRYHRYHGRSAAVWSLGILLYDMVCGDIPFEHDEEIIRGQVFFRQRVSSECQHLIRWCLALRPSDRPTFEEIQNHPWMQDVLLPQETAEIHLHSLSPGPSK
Assay [19] shares this target. As to conditions: at 1 µM.
The target in assay [20] is Serine/threonine-protein kinase pim-2 (Homo sapiens) (UniProt Q9P1W9). As to conditions: at 0.1 µM.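 Also: reported value is the mean percent inhibition of PIM2, measured in the GSK PKIS kinase inhibitor set screen.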
Serine/threonine-protein kinase pim-2 (Homo sapiens), sequence (Q9P1W9 whole entry, looked up): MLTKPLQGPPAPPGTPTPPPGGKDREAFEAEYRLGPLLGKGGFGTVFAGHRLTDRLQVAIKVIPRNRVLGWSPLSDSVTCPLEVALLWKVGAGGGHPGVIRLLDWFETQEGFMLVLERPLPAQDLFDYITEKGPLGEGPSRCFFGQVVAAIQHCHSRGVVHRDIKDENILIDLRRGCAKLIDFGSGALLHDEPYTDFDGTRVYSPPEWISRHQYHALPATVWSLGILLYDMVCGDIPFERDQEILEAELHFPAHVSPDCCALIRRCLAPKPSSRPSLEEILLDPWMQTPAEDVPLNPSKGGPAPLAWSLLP

Maternal embryonic leucine zipper kinase (Homo sapiens), sequence (Q14680 whole entry, looked up): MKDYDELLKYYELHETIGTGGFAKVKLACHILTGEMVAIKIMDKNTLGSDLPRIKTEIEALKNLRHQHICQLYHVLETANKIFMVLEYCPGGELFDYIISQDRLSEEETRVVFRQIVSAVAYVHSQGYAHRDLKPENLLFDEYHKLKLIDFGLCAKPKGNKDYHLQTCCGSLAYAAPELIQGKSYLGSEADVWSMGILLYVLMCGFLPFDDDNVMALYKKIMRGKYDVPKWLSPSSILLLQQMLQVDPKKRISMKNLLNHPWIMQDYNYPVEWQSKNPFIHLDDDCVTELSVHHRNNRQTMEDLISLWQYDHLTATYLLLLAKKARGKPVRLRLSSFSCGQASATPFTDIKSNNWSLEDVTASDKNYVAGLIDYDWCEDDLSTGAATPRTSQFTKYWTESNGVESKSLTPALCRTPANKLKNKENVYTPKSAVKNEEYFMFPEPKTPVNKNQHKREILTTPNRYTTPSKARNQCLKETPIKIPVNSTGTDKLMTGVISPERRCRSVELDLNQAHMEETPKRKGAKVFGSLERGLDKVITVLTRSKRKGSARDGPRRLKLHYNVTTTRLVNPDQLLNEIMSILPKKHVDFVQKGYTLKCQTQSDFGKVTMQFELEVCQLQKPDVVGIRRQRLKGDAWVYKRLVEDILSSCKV
MAP kinase-interacting serine/threonine-protein kinase 1 (Homo sapiens), sequence (Q9BUB5 whole entry, looked up): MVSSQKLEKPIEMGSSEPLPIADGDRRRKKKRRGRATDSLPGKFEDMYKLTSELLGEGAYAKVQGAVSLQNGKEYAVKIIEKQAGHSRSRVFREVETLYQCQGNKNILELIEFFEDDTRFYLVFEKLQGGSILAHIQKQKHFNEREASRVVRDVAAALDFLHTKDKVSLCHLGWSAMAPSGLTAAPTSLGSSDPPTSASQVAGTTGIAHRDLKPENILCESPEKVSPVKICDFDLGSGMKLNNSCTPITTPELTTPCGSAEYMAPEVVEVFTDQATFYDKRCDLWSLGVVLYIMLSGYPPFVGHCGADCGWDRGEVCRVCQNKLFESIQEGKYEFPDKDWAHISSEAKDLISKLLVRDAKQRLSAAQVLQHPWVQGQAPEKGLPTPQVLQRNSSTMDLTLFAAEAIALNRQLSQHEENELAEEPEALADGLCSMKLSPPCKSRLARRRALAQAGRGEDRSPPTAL
MAP/microtubule affinity-regulating kinase 3 (Homo sapiens), sequence (P27448 whole entry, looked up): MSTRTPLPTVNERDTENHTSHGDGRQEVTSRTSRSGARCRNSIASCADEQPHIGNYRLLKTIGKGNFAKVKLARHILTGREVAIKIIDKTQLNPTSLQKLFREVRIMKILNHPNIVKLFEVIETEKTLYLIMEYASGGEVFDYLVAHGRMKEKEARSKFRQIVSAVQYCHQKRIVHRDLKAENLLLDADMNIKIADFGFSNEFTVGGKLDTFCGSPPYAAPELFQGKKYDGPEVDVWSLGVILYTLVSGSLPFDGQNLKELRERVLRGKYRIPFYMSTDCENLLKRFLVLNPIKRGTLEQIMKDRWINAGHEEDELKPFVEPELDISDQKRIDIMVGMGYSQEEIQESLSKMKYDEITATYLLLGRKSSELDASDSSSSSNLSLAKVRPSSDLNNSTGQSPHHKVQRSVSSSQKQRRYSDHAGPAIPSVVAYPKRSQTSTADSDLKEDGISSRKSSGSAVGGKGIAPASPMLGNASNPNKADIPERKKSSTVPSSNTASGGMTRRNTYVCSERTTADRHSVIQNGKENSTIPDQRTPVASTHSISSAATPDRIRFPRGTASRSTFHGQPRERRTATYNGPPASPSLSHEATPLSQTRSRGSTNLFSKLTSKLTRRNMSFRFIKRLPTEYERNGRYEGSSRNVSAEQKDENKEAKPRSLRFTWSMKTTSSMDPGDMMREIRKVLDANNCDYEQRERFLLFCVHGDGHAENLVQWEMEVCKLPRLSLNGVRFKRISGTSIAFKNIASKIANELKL

On to `CC(C)c1ccc(-c2cc(-c3c[nH]nc3-c3ccccn3)ccn2)cc1`, for which the inhibition in [1] was 0.71%; in [2] it was -0.28%; in assay [3], 0.5%; in assay [4] it was 1.44%; in [5], 3.48%; in [6] it was 1.48%. Also, the inhibition in assay [7] was 3.11%; in assay [8], 0.97%; in [9], 2.83%; in assay [10] it was -2.82%; in [11], -0.26%; in [12] it was -0.36%. The inhibition is -1.24% in assay [13]; 0.46% in [14]; 1.25% in [15]; -0.69% in [16]; -0.76% in [17]; 0.3% in assay [18]. The inhibition in [19] was -0.2%; in [20], -0.34%.
For the molecule `CCN1CCC(C(=O)Nc2n[nH]c3nnc(-c4cccc(F)c4F)cc23)CC1`, the inhibition in [1] is 1.76%; in assay [2], 0.44%; in assay [3] it was 2.52%; in [4] it was -1.02%; in assay [5] it was -1.79%; in assay [6], 1.56%. In addition, the inhibition is 3.13% in [7]; 0.51% in [8]; 1.47% in [9]; -2.48% in assay [10]; 1.95% in assay [11]; 1.35% in [12]. Besides, the inhibition is 0.26% in [13]; 1.99% in assay [14]; 4.68% in [15]; -0.86% in assay [16]; -1.05% in assay [17]; -0.82% in [18]. Besides, the inhibition in assay [19] turned out to be 0.91%; in [20] it was 0.04%.
In the case of `CN(c1ccc(NC(=O)NCCN2CCOCC2)cc1)c1ccnc(Nc2ccc(CS(C)(=O)=O)cc2)n1`, the inhibition worked out at 9.85% in assay [1]; 1.24% in assay [2]; 5.47% in assay [3]; 2.36% in assay [4]; 7.07% in assay [5]; 2.87% in assay [6]. The inhibition in [7] is 8.84%; in [8], 2.32%; in assay [9], 9.63%; in assay [10], 0.88%; in assay [11] it was 2.47%; in [12] it was 0.41%. Also, the inhibition in [13] worked out at 2.08%; in assay [14], 2.5%; in assay [15], 5.5%; in assay [16] it was 2.91%; in assay [17] it was 6.71%; in assay [18], 0.61%. Moreover, the inhibition in assay [19] is -0.22%; in assay [20], 0.04%.
Turning to `CC1=C(C(=O)Nc2ccc3[nH]ncc3c2)C(c2ccc(F)cc2)N=C(c2ccc(C(F)(F)F)nc2)N1` (stereo not given), the inhibition was 1.71% in [1]; 0.35% in [2]; 2.44% in assay [3]; 2.15% in assay [4]; 5.11% in assay [5]; 2.55% in [6]. The inhibition is 4.82% in assay [7]; 0.9% in [8]; 3.32% in assay [9]; -1.01% in [10]; 2.79% in assay [11]; -0.13% in assay [12]. Moreover, the inhibition in assay [13] is -0.98%; in assay [14], 0.36%; in [15] it was 1.77%; in assay [16], 1.74%; in assay [17], -0.23%; in assay [18] it was 0.3%. In addition, the inhibition in [19] was -0.09%; in [20], 0.44%.
As to `Fc1ccc(Nc2nccc(-c3c(-c4ccc(C(F)(F)F)cc4)nn4ncccc34)n2)cc1F`, the inhibition was 3.91% in assay [1]; 1.29% in assay [2]; 2.56% in assay [3]; 1.38% in assay [4]; 3.78% in assay [5]; 2.72% in assay [6]. For the same molecule, the inhibition in assay [7] was 2.85%; in assay [8], 0.89%; in assay [9] it was 2.32%; in assay [10], -0.1%; in assay [11], 2.64%; in assay [12] it was 0.46%. For the same molecule, the inhibition in assay [13] is -1.14%; in assay [14], -0.56%; in assay [15], 1.84%; in [16], 3.81%; in assay [17], 0.35%; in assay [18], 1.07%. In addition, the values for the inhibition in assay [19] and in assay [20] were 0.89% and 0.92%, respectively.
On to `COc1ccc(-c2nn3ncccc3c2-c2ccnc(Nc3ccc(F)c(F)c3)n2)cc1`, for which the inhibition in assay [1] was determined as 10.5%; in assay [2] it was 1.45%; in assay [3] it was 1.84%; in [4], 3.07%; in assay [5] it was 4.64%; in assay [6], 2.98%. Further, the inhibition in [7] stood at 6.32%; in assay [8], 2.16%; in assay [9] it was 6.26%; in [10], 0.52%; in [11], 0.59%; in [12], 1.16%. Moreover, the inhibition worked out at 1.41% in assay [13]; 8.48% in assay [14]; 10.2% in assay [15]; 4.94% in assay [16]; 9.5% in [17]; 0.43% in assay [18]. In addition, the inhibition in assay [19] was 0.69%; in assay [20], 1.57%.
`N#Cc1cccc(Nc2ncc(-c3ccccc3)o2)c1`: the inhibition in [1] was 7.34%; in [2], -0.09%; in assay [3], 1.81%; in assay [4], -0.12%; in assay [5], 2.2%; in [6], 2.67%. Moreover, the inhibition in assay [7] is 10.1%; in assay [8], 2.19%; in [9], 8.7%; in assay [10], -0.17%; in [11] it was -0.47%; in [12], 0.37%. For the same molecule, the inhibition worked out at 2.05% in assay [13]; 2.95% in [14]; 12.9% in [15]; 1.85% in [16]; 6.04% in [17]; 0.15% in assay [18]. The figures for the inhibition in assay [19] and in [20] were 0.29% and 0.1%, respectively.
Take `COc1cccc(Nc2nccc(-c3cnn4ncccc34)n2)c1`: the inhibition is 29.6% in assay [1]; 0.65% in [2]; 17.3% in assay [3]; 5.16% in assay [4]; 52.3% in [5]; 2.14% in assay [6]. Also, the inhibition was 11.3% in assay [7]; 3.27% in assay [8]; 22.7% in assay [9]; 1.23% in assay [10]; 21.4% in assay [11]; -0.19% in [12]. Besides, the inhibition in [13] is -1.63%; in assay [14], 2.67%; in [15], 27.6%; in [16], 4.4%; in assay [17], 18.8%; in assay [18], 0.85%. For the same molecule, the inhibition in assay [19] was 6.56%; in assay [20] it was 0.37%.

Usually inhibition stands for the drop in the measured response relative to a control, in per cent.
